Results taken from PubChem BioAssay AID1159580 (chemical genetic matrix, 2015).
About 2,000 (36%) of roughly 5,500 compounds were called active. Inconclusive results (about 18%) are left out. This is one part of the list. A number with no mark means an inactive call. Cut-off read from the data, not from the text of the source: active = normalized growth mostly below about 0.91 (no sharp cut-off); inconclusive = no clear call, values can overlap the other calls; inactive = mostly above about 0.92.

Test: chemical genetic growth profiling, strain panel (AID 1159580);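 note: tested at 20 µM; growth read once vehicle control cultures reached saturation at 30 °C; 1 = growth at the plate median or of vehicle wells; lower values mean less growth of the strain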
Details: growth OD
[1] = S. cerevisiae deletion strains, locus YDL101C, strain DUN1, hits give low values
[2] = S. cerevisiae deletion strains, locus YHR030C, strain SLT2, hits give low values

SMILES: CCn1nc(C)cc1C(=O)Sc1cccc(Br)c1
- normalized growth (S. cerevisiae deletion strains, locus YAR019C, strain CDC15, hits give low values): 0.917
- normalized growth (S. cerevisiae deletion strains, locus YBL105C, strain PKC1, hits give low values): 0.934
- normalized growth (S. cerevisiae deletion strains, locus YBR135W, strain CKS1, hits give low values): 0.91
- normalized growth (S. cerevisiae deletion strains, locus YBR136W, strain MEC1, hits give low values): 0.942
- normalized growth (S. cerevisiae deletion strains, locus YBR160W, strain CDC28, hits give low values): 0.924
- normalized growth (S. cerevisiae deletion strains, locus YDL017W, strain CDC7, hits give low values): 0.935
- normalized growth (S. cerevisiae deletion strains, locus YDL028C, strain MPS1, hits give low values): 0.924
- normalized growth [1]: 0.951
- normalized growth (S. cerevisiae deletion strains, locus YDL108W, strain KIN28, hits give low values): 0.93
- normalized growth (S. cerevisiae deletion strains, locus YDL132W, strain cdc53, hits give low values): 0.922
- normalized growth (S. cerevisiae deletion strains, locus YDL214C, strain PRR2, hits give low values): 0.706
- normalized growth (S. cerevisiae deletion strains, locus YDR052C, strain DBF4, hits give low values): 0.971
- normalized growth (S. cerevisiae deletion strains, locus YDR054C, strain cdc34, hits give low values): 0.885
- normalized growth (S. cerevisiae deletion strains, locus YDR226W, strain ADK1, hits give low values): 0.925
- normalized growth (S. cerevisiae deletion strains, locus YDR477W, strain SNF1, hits give low values): 0.65 (active)
- normalized growth (S. cerevisiae deletion strains, locus YER123W, strain YCK3, hits give low values): 0.592 (active)
- normalized growth (S. cerevisiae deletion strains, locus YER133W, strain GLC7, hits give low values): 0.784
- normalized growth (S. cerevisiae deletion strains, locus YFL009W, strain cdc4, hits give low values): 0.883 (active)
- normalized growth (S. cerevisiae deletion strains, locus YFL029C, strain CAK1, hits give low values): 0.904
- normalized growth (S. cerevisiae deletion strains, locus YFR003C, strain YPI1, hits give low values): 0.932
- normalized growth (S. cerevisiae deletion strains, locus YFR019W, strain FAB1, hits give low values): 0.737 (active)
- normalized growth (S. cerevisiae deletion strains, locus YFR028C, strain CDC14, hits give low values): 0.933
- normalized growth (S. cerevisiae deletion strains, locus YGR040W, strain KSS1, hits give low values): 0.747
- normalized growth (S. cerevisiae deletion strains, locus YGR052W, strain FMP48, hits give low values): 0.725
- normalized growth (S. cerevisiae deletion strains, locus YGR092W, strain DBF2, hits give low values): 0.332 (active)
- normalized growth [2]: 0.613 (active)
- normalized growth (S. cerevisiae deletion strains, locus YHR079C, strain IRE1, hits give low values): 0.476 (active)
- normalized growth (S. cerevisiae deletion strains, locus YHR082C, strain KSP1, hits give low values): 0.626
- normalized growth (S. cerevisiae deletion strains, locus YHR205W, strain SCH9, hits give low values): 0.527 (active)
- normalized growth (S. cerevisiae deletion strains, locus YIL147C, strain SLN1, hits give low values): 0.933
- normalized growth (S. cerevisiae deletion strains, locus YJL095W, strain BCK1, hits give low values): 0.551
- normalized growth (S. cerevisiae deletion strains, locus YJL128C, strain PBS2, hits give low values): 0.913
- normalized growth (S. cerevisiae deletion strains, locus YJL157C, strain FAR1, hits give low values): 0.638 (active)
- normalized growth (S. cerevisiae deletion strains, locus YJR016C, strain ILV3, hits give low values): 0.921
- normalized growth (S. cerevisiae deletion strains, locus YJR066W, strain TOR1 (second series), hits give low values): 0.227 (active)
- normalized growth (S. cerevisiae deletion strains, locus YJR066W, strain TOR1, hits give low values): 0.543
- normalized growth (S. cerevisiae deletion strains, locus YKL048C, strain ELM1, hits give low values): 0.924
- normalized growth (S. cerevisiae deletion strains, locus YKL067W, strain YNK1, hits give low values): 0.714 (active)
- normalized growth (S. cerevisiae deletion strains, locus YKL101W, strain HSL1, hits give low values): 0.786
- normalized growth (S. cerevisiae deletion strains, locus YKL193C, strain SDS22, hits give low values): 0.927
- normalized growth (S. cerevisiae deletion strains, locus YKL203C, strain TOR2, hits give low values): 0.746
- normalized growth (S. cerevisiae deletion strains, locus YLR113W, strain HOG1, hits give low values): 0.461 (active)
- normalized growth (S. cerevisiae deletion strains, locus YLR133W, strain CKI1, hits give low values): 0.724 (active)
- normalized growth (S. cerevisiae deletion strains, locus YLR403W, strain SFP1, hits give low values): 0.566 (active)
- normalized growth (S. cerevisiae deletion strains, locus YML070W, strain DAK1, hits give low values): 0.727
- normalized growth (S. cerevisiae deletion strains, locus YMR001C, strain CDC5, hits give low values): 0.904
- normalized growth (S. cerevisiae deletion strains, locus YMR205C, strain PFK2 (second series), hits give low values): 0.819
- normalized growth (S. cerevisiae deletion strains, locus YMR277W, strain FCP1, hits give low values): 0.914
- normalized growth (S. cerevisiae deletion strains, locus YNL006W, strain LST8, hits give low values): 0.917
- normalized growth (S. cerevisiae deletion strains, locus YNL020C, strain ARK1, hits give low values): 0.697 (active)
- normalized growth (S. cerevisiae deletion strains, locus YNL161W, strain CBK1, hits give low values): 0.937
- normalized growth (S. cerevisiae deletion strains, locus YNL183C, strain NPR1, hits give low values): 0.629
- normalized growth (S. cerevisiae deletion strains, locus YNL207W, strain RIO2, hits give low values): 0.918
- normalized growth (S. cerevisiae deletion strains, locus YNL222W, strain SSU72, hits give low values): 0.917
- normalized growth (S. cerevisiae deletion strains, locus YNL307C, strain MCK1 (second series), hits give low values): 0.601 (active)
- normalized growth (S. cerevisiae deletion strains, locus YOL078W, strain AVO1, hits give low values): 0.91
- normalized growth (S. cerevisiae deletion strains, locus YOL136C, strain PFK27, hits give low values): 0.701
- normalized growth (S. cerevisiae deletion strains, locus YOR061W, strain CKA2, hits give low values): 0.662 (active)
- normalized growth (S. cerevisiae deletion strains, locus YOR119C, strain RIO1, hits give low values): 0.741
- normalized growth (S. cerevisiae deletion strains, locus YOR231W, strain MKK1, hits give low values): 0.486 (active)
- normalized growth (S. cerevisiae deletion strains, locus YOR329C, strain SCD5, hits give low values): 0.935
- normalized growth (S. cerevisiae deletion strains, locus YPL031C, strain PHO85, hits give low values): 0.619 (active)
- normalized growth (S. cerevisiae deletion strains, locus YPL153C, strain RAD53, hits give low values): 0.551 (active)
- normalized growth (S. cerevisiae deletion strains, locus YPL204W, strain HRR25, hits give low values): 0.676
- normalized growth (S. cerevisiae deletion strains, locus YPL209C, strain IPL1, hits give low values): 0.936
- normalized growth (S. cerevisiae deletion strains, locus YPL256C, strain CLN2, hits give low values): 0.634 (active)
- normalized growth (S. cerevisiae deletion strains, locus YPR025C, strain CCL1, hits give low values): 0.935
- normalized growth (S. cerevisiae deletion strains, locus YPR106W, strain ISR1, hits give low values): 0.97
- normalized growth (S. cerevisiae deletion strains, locus YPR111W, strain DBF20, hits give low values): 0.955
- normalized growth (S. cerevisiae deletion strains, strain NNK1, hits give low values): 0.963
- normalized growth (S. cerevisiae deletion strains, strain TSCII, hits give low values): 0.908

SMILES: CCn1nc(C)cc1C(=O)O
- normalized growth (S. cerevisiae deletion strains, locus YAL013W, strain DEP1, hits give low values): 0.992
- normalized growth (S. cerevisiae deletion strains, locus YBR229C, strain ROT2, hits give low values): 1.01
- normalized growth [1]: 1.03
- normalized growth (S. cerevisiae deletion strains, locus YDR150W, strain NUM1, hits give low values): 0.914
- normalized growth (S. cerevisiae deletion strains, locus YEL061C, strain CIN8, hits give low values): 1.03
- normalized growth (S. cerevisiae deletion strains, locus YGR078C, strain PAC10, hits give low values): 1.02
- normalized growth [2]: 1.07
- normalized growth (S. cerevisiae deletion strains, locus YHR087W, strain rtc3, hits give low values): 1.01
- normalized growth (S. cerevisiae deletion strains, locus YJL187C, strain SWE1, hits give low values): 1.02
- normalized growth (S. cerevisiae deletion strains, locus YJR043C, strain POL32, hits give low values): 0.962
- normalized growth (S. cerevisiae deletion strains, locus YJR075W, strain HOC1, hits give low values): 1.02
- normalized growth (S. cerevisiae deletion strains, locus YKL190W, strain CNB1, hits give low values): 1.02
- normalized growth (S. cerevisiae deletion strains, locus YLR039C, strain RIC1, hits give low values): 1.1
- normalized growth (S. cerevisiae deletion strains, locus YLR058C, strain SHM2 (second series), hits give low values): 1.02
- normalized growth (S. cerevisiae deletion strains, locus YLR085C, strain ARP6, hits give low values): 1.3 [resistant] (active)
- normalized growth (S. cerevisiae deletion strains, locus YLR262C, strain YPT6, hits give low values): 1.07
- normalized growth (S. cerevisiae deletion strains, locus YML094W, strain GIM5, hits give low values): 1.02
- normalized growth (S. cerevisiae deletion strains, locus YMR219W, strain ESC1, hits give low values): 1.01
- normalized growth (S. cerevisiae deletion strains, locus YMR263W, strain SAP30, hits give low values): 0.987
- normalized growth (S. cerevisiae deletion strains, locus YMR307W, strain GAS1, hits give low values): 1.24
- normalized growth (S. cerevisiae deletion strains, locus YNL153C, strain GIM3, hits give low values): 1
- normalized growth (S. cerevisiae deletion strains, locus YNL298W, strain CLA4 (second series), hits give low values): 1.04
- normalized growth (S. cerevisiae deletion strains, locus YNL322C, strain KRE1, hits give low values): 0.999
- normalized growth (S. cerevisiae deletion strains, locus YNR030W, strain Alg12, hits give low values): 1.02
- normalized growth (S. cerevisiae deletion strains, locus YPL055C, strain LGE1, hits give low values): 0.931
- normalized growth (S. cerevisiae deletion strains, locus YPL241C, strain CIN2, hits give low values): 1.03
- normalized growth (S. cerevisiae deletion strains, locus YPR135W, strain CTF4, hits give low values): 0.994
- normalized growth (S. cerevisiae strains, strain wild type, hits give low values): 1.02
